Drawing on PubChem BioAssay AID485317 (Broad Institute, 2010), this text covers inhibition for 88 compounds.

Hit rate of the full screen: of about 290,000 compounds, about 11,000 (3.8%) were called active.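 Rule for the calls: active = mean replicate inhibition above about 79%, with every replicate also reaching it (limit read from the data); inconclusive = only one of the two criteria met; inactive = mean below limit and not every replicate reaching it.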 The full list was thinned out, with actives kept by preference.

FAD-linked sulfhydryl oxidase ALR (Homo sapiens), sequence (P55789 whole entry, looked up): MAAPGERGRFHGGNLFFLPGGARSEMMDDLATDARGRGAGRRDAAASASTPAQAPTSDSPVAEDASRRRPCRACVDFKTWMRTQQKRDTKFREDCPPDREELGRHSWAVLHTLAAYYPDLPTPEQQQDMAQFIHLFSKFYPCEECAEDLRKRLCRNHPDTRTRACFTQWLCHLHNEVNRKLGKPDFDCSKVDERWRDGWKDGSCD

The assay concerns the target FAD-linked sulfhydryl oxidase ALR (Homo sapiens) (UniProt P55789). Description: ALR-catalysed DTT oxidation blockers – biochemical, H2O2 detection, HRP-luminol luminescence, single point, primary screen (AID 485317). The settings on record: purified ALR, stronger effect = higher value, concentration not given here.
The term inhibition denotes the drop in the measured response relative to a control, in per cent. `CCOc1cc(/C=C2\SC(N3CCCC(C)C3)=NC2=O)ccc1O` (stereo not drawn): the inhibition was 98% (active).

Consider `COc1ccc(N2CCN(C(=O)CNC(=O)c3ccc(C(C)(C)C)cc3)CC2)cc1`, for which the inhibition is -2.48% (inactive).

Consider `CCCN(CC1CC1)C(=O)COC(=O)c1ccc(C)cc1O`, for which the inhibition was 5.02% (inactive).

In the case of `O=C(N/N=C/c1ccc2c(c1)OCO2)c1ccc(Cn2cc([N+](=O)[O-])cn2)o1`, the inhibition is 29.3% (inactive).

Turning to `CC/C(C)=N/Nc1nc2sc3c(c2c(=O)[nH]1)CC(C)(C)OC3`, the inhibition is 15.5% (inactive).

As to `CCCC[C@@H]1CN=C(N)N1CCc1cccc(F)c1`, the inhibition is -12.6% (inactive).

Turning to `CN(CC(=O)Nc1cccc(F)c1)C(=O)C1CC(=O)N(CCc2ccccc2)C1` (stereo not drawn), the inhibition is -3.35% (inactive).

Regarding `COc1ccc(C(=O)NNc2cc(C)nc(NNC(=O)c3ccc(OC)cc3)n2)cc1`, the inhibition was 12.7% (inactive).

Regarding `O=C(C[n+]1ccccc1)N/N=C/c1ccc(O)cc1`, the inhibition was 98.9% (active).

Consider `CCN(CC)C(CNC(=O)CSc1nnnn1-c1cccc(F)c1)c1ccco1` (stereo not drawn), for which the inhibition was -5.32% (inactive).

Regarding `COc1ccccc1N1N=C(c2cccs2)CC1c1ccccc1` (stereo not drawn), the inhibition is 97.2% (active).

Take `Cc1ccc(N2CC(C(=O)Nc3cc(Cl)ccc3-n3cncn3)CC2=O)cc1` (stereo not drawn): the inhibition was -10% (inactive).

Regarding `O=C(COC(=O)/C=C/c1cccc(Cl)c1)NCc1cccs1`, the inhibition is -15.2% (inactive).

Regarding `Cc1cc(C(=O)CCC(=O)NNC(=O)c2ccccc2O)c(C)s1`, the inhibition is 8.1% (inactive).

As for `Cn1c(SCC(=O)N2CCOCC2)nnc1-c1ccc(NC(=O)c2ccccc2F)cc1`, the inhibition is -5.97% (inactive).

With `CC1CCCCC1NC(=O)c1cc(=O)[nH]c2ccccc12` (stereo not drawn), the inhibition was -38.4% (inactive).

With `Cc1nc2cc(NC(=O)Nc3cccc(F)c3)ccc2n1C`, the inhibition was -7.89% (inactive).

As for `CCOC(=O)N1CCN(C(=O)c2ccc3c(c2)N(Cc2ccc(C)cc2)CCS3)CC1`, the inhibition is 93.4% (active).

On to `O=S(=O)(c1ccccc1)N(CC(O)CN1CCCCC1)c1ccccc1` (stereo not drawn), for which the inhibition is -3.01% (inactive).

For `CCCCCN(C(=O)CCC(=O)OCC(=O)NC1CCC(C)CC1)c1c(N)n(CCCC)c(=O)[nH]c1=O` (stereo not drawn), the inhibition is -10.8% (inactive).

With `O=C1CSC(=S)N1c1ccc(Cl)c(Cl)c1`, the inhibition was 38.1% (inactive).

For the compound `COc1ccc(C(=O)N2CCC(C(=O)Nc3ccc(C)cc3)CC2)cc1`, the inhibition is -30.7% (inactive).

Consider `CC(=O)N/C(=C\c1ccccc1)C(=O)OC(C)C(=O)N(C)c1ccccc1` (stereo not drawn), for which the inhibition is 0.887% (inactive).

Take `CCCc1cc(=O)[nH]c(SCC(=O)c2c(N)n(CC(C)C)c(=O)n(C)c2=O)n1`: the inhibition was -1.46% (inactive).

As to `Cc1cc(=O)oc2cc(OCCC[n+]3ccccc3)ccc12`, the inhibition is -10.6% (inactive).

With `CC(CCc1ccccc1)NC(=O)c1ccc(Br)o1` (stereo not drawn), the inhibition is -19.9% (inactive).

For `Nc1c(C(=O)OCC(=O)Nc2ccc(OC(F)F)cc2)[nH]c(=O)[nH]c1=O`, the inhibition is 9.56% (inactive).

As to `CCOC(=O)Cc1csc(SCc2cc(=O)oc3cc(O)ccc23)n1`, the inhibition was 97.7% (active).

Turning to `CC(C)c1ccc(/C=C/C(=O)NNC(=O)c2cccnc2)cc1`, the inhibition is 3.18% (inactive).

Regarding `Cc1ccc(N2C(=O)C(Cc3ccccc3)NC2=S)cc1` (stereo not drawn), the inhibition is 25.5% (inactive).

As for `COC(=O)C1CCN(C(=O)COC(=O)c2cc(S(=O)(=O)N3CCOCC3)ccc2C)CC1`, the inhibition was -15.3% (inactive).

`COc1cc(/C=C/C(=O)OCC(=O)c2ccccc2)cc(OC)c1OC`: the inhibition was 3.07% (inactive).

As to `COc1ccc(-c2n[nH]c(C)c2-c2ccccc2OC)c(O)c1`, the inhibition was 94.9% (active).

For the compound `Cc1nn(-c2ccccn2)c2c1C(c1ccncc1)C1=C(CC(C)(C)CC1=O)N2` (stereo not drawn), the inhibition is 16% (inactive).

As to `CC[n+]1cc(C)ccc1/C=C/c1ccc(N(C)C)cc1`, the inhibition was 99.4% (active).

Turning to `Cc1ccc2c(c1)NC(=O)[C@@]1(C)[C@@H](c3ccccc3)[C@H]3COc4ccc(Cl)cc4[C@@H]3N1C2=O`, the inhibition is 0.863% (inactive).

As to `CC(=O)c1c(C)[nH]c(C(=O)COC(=O)c2cccs2)c1C`, the inhibition is -7.6% (inactive).

Take `O=C(Nc1cccc2c1CCCC2)c1ccc(F)cc1`: the inhibition is -21.6% (inactive).

In the case of `NC(=O)c1c(NC(=O)c2ccccc2)sc2c1CCCC2`, the inhibition was -3.69% (inactive).

`COc1ccccc1NC(=O)CC(NCCN(C)C)C(=O)O` (stereo not drawn): the inhibition was -8.47% (inactive).

In the case of `O=C(c1cc(-c2ccc(Cl)s2)nc2ccccc12)N1CCOCC1`, the inhibition is -1.66% (inactive).

As for `O=C1N[C@@H](Cc2ccccc2)C(=O)N2[C@@H]3N(S(=O)(=O)c4ccc(F)cc4)c4ccccc4[C@]3(Br)C[C@@H]12`, the inhibition is -1.43% (inactive).

For the compound `COc1ccc(S(=O)(=O)N2CCOC23CCN(S(=O)(=O)c2ccc([N+](=O)[O-])cc2)CC3)cc1`, the inhibition was 0.209% (inactive).

Take `Cc1cc(C)cc(N)c1`: the inhibition was 8.46% (inactive).

For the compound `CCSC1=NCCN1S(=O)(=O)c1ccc(F)cc1`, the inhibition is -3.09% (inactive).

Take `c1ccc2c(CSCc3nc4ccccc4[nH]3)cccc2c1`: the inhibition is 98.7% (active).

For the compound `CCCCn1c(N)c(N(CCOC)C(=O)COc2c(C)cccc2C)c(=O)[nH]c1=O`, the inhibition was -2.66% (inactive).

In the case of `CCN(C(=O)COC(=O)/C=C/c1nc2ccccc2s1)C1CCS(=O)(=O)C1` (stereo not drawn), the inhibition is 94.6% (active).

Turning to `O=C(CNC(=O)c1cccnc1)N/N=C/c1cc(Br)c(O)c(Br)c1`, the inhibition was 43.1% (inactive).

`Cc1cc(NC(=O)CSc2ncc(C(F)(F)F)cc2Cl)no1`: the inhibition is -1.5% (inactive).

For `COc1ccc(/C=N/NC(=O)c2cc(-c3cccc(C)c3)nc3ccccc23)cc1O`, the inhibition is 12.4% (inactive).

For the compound `O=C(Nc1cccc(-c2nc3ccccc3[nH]2)c1)c1ccc(C(=O)Nc2cccc(-c3nc4ccccc4[nH]3)c2)cc1`, the inhibition is -5.21% (inactive).

Turning to `CCC(CO)Oc1cc(NC(=O)c2cccc(F)c2)c2ncn(C(C)C)c2c1` (stereo not drawn), the inhibition is -32.8% (inactive).

As for `Cc1cc(C)cc(NC(=O)C2CCCN2S(=O)(=O)c2cccc3cccnc23)c1` (stereo not drawn), the inhibition was -0.666% (inactive).

As for `CCCc1cc(=O)[nH]c(SCC(=O)c2cc(C)n(CCC)c2C)n1`, the inhibition is 96% (active).

Turning to `O=C1CC(c2ccccc2)C(=O)N1c1cccc(O)c1` (stereo not drawn), the inhibition is 14.5% (inactive).

Turning to `COc1cccc(COC(=O)C2CCN(S(=O)(=O)c3cccs3)CC2)c1OC`, the inhibition was -64% (inactive).

For `CCN(CC(=O)NCc1ccc(Cl)cc1)C(=O)c1c(C)noc1C`, the inhibition was -1.1% (inactive).

As to `CCCCN(C(=O)CSCC(=O)Nc1ccc(OC)cc1)c1c(N)n(CCC)c(=O)[nH]c1=O`, the inhibition is 2.82% (inactive).

For `CC1(C)C2CC[C@]3(C)C(CC=C4[C@@H]5C[C@@](C)(CO)CC[C@]5(C(=O)O)CC[C@]43C)[C@@]2(C)CC[C@@H]1O` (stereo partly drawn), the inhibition is -8.21% (inactive).

Take `COc1cccc(N(CC(=O)N2CCc3ccccc3C2)S(C)(=O)=O)c1`: the inhibition is -14.9% (inactive).

Take `COc1ccc(NC(=O)CSc2nncc(=O)n2N)cc1OC`: the inhibition was 87% (active).

Consider `O=C(NCCc1ccc(Cl)cc1)c1cccc(N2CCCC2=O)c1`, for which the inhibition is 2.63% (inactive).

Turning to `O=C(CSc1nnnn1-c1ccc2c(c1)CCC2)Nc1ccc2c(c1)OCCO2`, the inhibition was -26.1% (inactive).

As for `CC(C)Cn1c(CCC(=O)O)ccc1-c1cccs1`, the inhibition was 98.9% (active).

On to `Cc1nc(SCC(=O)c2ccccc2)c([N+](=O)[O-])[nH]1`, for which the inhibition was 97.8% (active).

For the compound `O=C(Nc1ccc(F)c([N+](=O)[O-])c1)C1CCCO1` (stereo not drawn), the inhibition was -26.1% (inactive).

Turning to `OCCCNc1nc(-c2ccccc2)c2cc(Cl)ccc2n1`, the inhibition is -2.06% (inactive).

Turning to `CCOC(=O)COc1ccc([N+](=O)[O-])cc1`, the inhibition is 3.19% (inactive).

Consider `CCCC(=O)OCC(=O)Nc1cc(Cl)ccc1[N+](=O)[O-]`, for which the inhibition is -5.98% (inactive).

As for `CN(Cc1ccc(F)cc1)C(=O)CN1C(=O)c2ccccc2S1(=O)=O`, the inhibition is 1.6% (inactive).

In the case of `CCOc1ccc(NC(=O)c2ccc(NC(=O)CN3C(=O)C(=O)N(CC(C)C)C3=O)cc2)cc1`, the inhibition is -8.04% (inactive).

As for `Cc1ccccc1-n1c(SCC(=O)Nc2cccc3ccccc23)nc(O)cc1=O`, the inhibition was 59.8% (inactive).

For `O=C(COC(=O)c1c2c(nc3ccccc13)/C(=C\c1cccs1)CCC2)Nc1ccccc1Cl`, the inhibition is -2.03% (inactive).

On to `COC(=O)c1ccccc1NC(=O)c1ccccc1NS(C)(=O)=O`, for which the inhibition is 4.54% (inactive).

As to `COc1ccc(OCCCC(=O)Nc2cccc(S(=O)(=O)N3CCCCCC3)c2)cc1`, the inhibition was -4.87% (inactive).

As to `Cc1nc2nc(SCC(=O)c3ccccc3)[nH]c2cc1Br`, the inhibition was -4.01% (inactive).

Turning to `COc1ccc(CCC(=O)c2ccc(OC)cc2)cc1`, the inhibition is -20.1% (inactive).

As to `O=C(COC(=O)Cc1ccccc1F)NNC(=O)c1ccc(Cl)cc1`, the inhibition was 0.881% (inactive).

On to `O=C(Nc1ccc2nc3n(c(=O)c2c1)CCCC3)c1ccc(Cl)nc1`, for which the inhibition was 0.685% (inactive).

For `O=C(COC(=O)C1CC2CCCC(C1)C2=O)NC(=O)c1ccccc1` (stereo not drawn), the inhibition is 1.09% (inactive).

Take `CCc1ccc2ncc(C(=O)c3ccccc3)c(N3CCOCC3)c2c1`: the inhibition is 97.1% (active).

On to `CCCCn1c(N)c(N(CCC(C)C)C(=O)CC2OC(=O)c3ccccc32)c(=O)[nH]c1=O` (stereo not drawn), for which the inhibition is -12.6% (inactive).

With `CCCn1c(C)cc(-c2csc(NC(=O)CCc3nc4ccccc4c(=O)[nH]3)n2)c1C`, the inhibition is -8.89% (inactive).

Regarding `CCc1ccc(/C=C2\SC(N3CCOCC3)=NC2=O)cc1`, the inhibition was -8.77% (inactive).

As for `Cc1cccc(N2CC(C(=O)Nc3ccccc3N3CCCC3)CC2=O)c1C` (stereo not drawn), the inhibition is 98.4% (active).

Consider `COc1ccc(NS(=O)(=O)c2cc(NC(=O)c3ccc(S(=O)(=O)N(C)C)cc3)ccc2N2CCOCC2)cc1`, for which the inhibition is 0.706% (inactive).

In the case of `COc1ncnc2c1N=C1CC(C)(C)CC(N)=C1S2`, the inhibition is 99% (active).
